Among all 64,000 compounds or so, about 55 (0.09%) were called active. How the calls were made is not given here. Only a sample is shown.
These compounds were tested against Alkaline phosphatase, tissue-nonspecific isozyme (Homo sapiens) (UniProt P05186) (assay: human TNAP enzyme inhibitors, biochemical, luminescent (AID 518;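 further: plate controls were vehicle for no effect and reference inhibitor for full effect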)). Conditions: purified TNAP enzyme, luminescent substrate readout; at 20 µM; active compounds read high.
Chain of Alkaline phosphatase, tissue-nonspecific isozyme (Homo sapiens) (P05186 whole entry, looked up): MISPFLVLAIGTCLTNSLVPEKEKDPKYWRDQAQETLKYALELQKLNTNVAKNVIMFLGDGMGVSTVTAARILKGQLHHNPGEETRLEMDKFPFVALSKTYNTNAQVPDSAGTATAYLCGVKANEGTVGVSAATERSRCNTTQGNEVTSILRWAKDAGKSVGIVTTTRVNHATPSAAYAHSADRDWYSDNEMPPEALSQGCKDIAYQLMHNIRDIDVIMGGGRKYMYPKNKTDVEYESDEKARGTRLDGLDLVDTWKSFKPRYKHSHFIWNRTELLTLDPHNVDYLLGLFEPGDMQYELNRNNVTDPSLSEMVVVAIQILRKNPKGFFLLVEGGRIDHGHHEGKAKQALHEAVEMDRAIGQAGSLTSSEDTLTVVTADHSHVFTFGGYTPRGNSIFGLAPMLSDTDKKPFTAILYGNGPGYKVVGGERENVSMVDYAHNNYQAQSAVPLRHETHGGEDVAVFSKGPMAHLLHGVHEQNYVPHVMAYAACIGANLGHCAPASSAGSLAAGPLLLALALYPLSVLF

inhibition, inactive:
CCN1C(=O)OC2(CCCCC2)C1(C)O (stereo not drawn) 13%, O=C(NCCN1CCOCC1)c1cc2ccccc2o1 9.4%, Cc1cc2c(c(Sc3ccccc3)n1)C(=O)OC2 7.5%, O=C(N1CCOCC1)N1CCN(CC(O)COc2ccc3ccccc3c2)CC1 (stereo not drawn) 16.3%, Cn1c2ccccc2c2nnc(SCN3C(=O)c4ccccc4C3=O)nc21 8.4%, Cc1cc(C(=O)OCC(=O)Nc2nc(-c3ccccc3)cs2)c(C)o1 1.4%, O=c1c2ccccc2nc2n1CCCS2 4.5%, COc1cc2[nH]c3c(N4CCN(c5ccc(Cl)cc5)CC4)ncnc3c2cc1OC 5.3%, O=C(CCC(=O)c1ccc(F)cc1)OC1CCOC1=O (stereo not drawn) 6.6%, COc1ccccc1N1CCN(C(=O)CSc2ccc3c(C)cc(C)nc3n2)CC1 10.2%, Oc1ccccc1Oc1ncc(Br)c(N2CCOCC2)n1 -1.3%, C/C(N)=C(/C#N)C(=O)CSc1ncnc2ccccc12 5.5%, COc1ccccc1-c1nc(SCC(=O)O)n[nH]1 4.7%, Cc1nc2sc(C(c3cccc(F)c3)N3CCCC(C)C3)c(O)n2n1 (stereo not drawn) 5.8%, COc1ccc(OC)c2c1CCC2=O 8.1%, CN(CCCNC(=O)C1CCC(=O)N1Cc1ccc(F)cc1)c1ccccc1 (stereo not drawn) 1.1%, Cc1cc(C(=O)NCCN2CCN(c3cccc(Cl)c3)CC2)n(-c2ccccc2)n1 10.8%, CCc1c(C)[nH]c2ccc(C)cc2c1=O 7.8%, CCCCn1c(NCCN(C)C)nc2c1c(=O)[nH]c(=O)n2C -1%, O=C(CSc1oc(-c2ccccc2)nc1S(=O)(=O)c1ccc(F)cc1)NCC1CCCO1 (stereo not drawn) 1.7%, O=C(COc1ccc(S(=O)(=O)N2CCOCC2)cc1)Nc1ccc2c(c1)OCCO2 -6.1%, C=CCN1C(=O)C(O)(CC(=O)c2ccccc2)c2ccccc21 (stereo not drawn) 7.7%, CN(C)c1oc(-c2ccc(OCc3ccc(Cl)cc3)cc2)nc1C#N 5.2%, O=C(c1ccc(CNS(=O)(=O)c2cccc(C(F)(F)F)c2)cc1)N1CCOCC1 19.5%, CCn1cnc2sc(C(=O)N3CCN(Cc4ccc5c(c4)OCO5)CC3)c(C)c2c1=O 0.3%, c1ccc(N2CCN(C3CCSC3)CC2)cc1 (stereo not drawn) 13.5%, COCCNc1ncnc2nc[nH]c12 8.7%, CCOCCCNC(=O)C(c1ccc(C)cc1)N1CCOCC1 (stereo not drawn) -1%, CS(=O)(=O)N(CC(=O)NCc1ccc2c(c1)OCO2)c1ccc(Cl)cc1 6.8%, CCOc1ccc(CNc2ccc3c(c2)ncn3C)cc1 16.9%, Cc1nccn1CCC(=O)O 5.3%, CCc1ccccc1N1C(=O)C2CC(C)=C(C)CC2C1=O (stereo not drawn) 5.3%, Cc1cc(C(=O)NC(C)c2ccncc2)cs1 (stereo not drawn) 3.5%, Cc1ccc(S(=O)(=O)Cn2nnnc2C(c2ccc(F)cc2)N2CCCCC2)cc1 (stereo not drawn) 3.5%, CCCCCC(=O)N1CCN(CCN=CC2=C(O)CC(c3ccco3)CC2=O)CC1 (stereo not drawn) 8%, O=C(NCCN1CCOCC1)C1CCN(c2nc3ccccc3o2)CC1 7.3%, CCCc1ccc(S(=O)(=O)NCCc2ccncc2)cc1 10.5%, CCc1ccc2[nH]c(=O)c(C(c3nnnn3CC3CCCO3)N3CCCc4ccccc43)cc2c1 (stereo not drawn) 19.5%, COc1cc(C2C3CN(C)CC=C3C(C#N)=C(N)C2(C#N)C#N)ccc1OC(C)C (stereo not drawn) -0.1%, CC1c2nc3ccccc3n2C(CC(=O)NCc2ccccn2)C(=O)N1Cc1ccccc1 (stereo not drawn) 12.3%, Cc1onc(-c2c(F)cccc2Cl)c1C(=O)Nc1cccc2nsnc12 13.1%, COc1cc(C)nc(OCCNC(=O)COc2ccc(Cl)cc2Cl)n1 13.3%, COc1ccc(CNS(=O)(=O)c2ccc(C3CNC(=O)C3)cc2)cc1 (stereo not drawn) 8.2%, O=C(CSc1nnc2scc(-c3ccccc3)n12)N1CCCc2ccccc21 5.3%, C=CCOc1ccccc1C1C2=C(CC(C)(C)CC2=O)Nc2c1c(=O)n(C)c(=O)n2C (stereo not drawn) 4.4%, COC(=O)N(C)CCCC1(C)C(=O)N(C)c2ccc(O)cc21 (stereo not drawn) 8.6%, c1ccc(CSc2nncn2-c2ccccn2)cc1 17.8%, Cc1ccnc(NS(=O)(=O)c2cccs2)c1 14.5%, CCCc1noc2c1C(c1ccoc1)C(C#N)=C(N)N2 (stereo not drawn) 15.5%, CCN(CC)CCCN1C(=O)C(=O)/C(=C(/O)c2ccc3c(c2)OCCO3)C1c1ccc(C)o1 (stereo not drawn) 6.3%, c1ccc(CCc2nn3c(Cn4cnc5ccccc54)nnc3s2)cc1 10.8%, CCn1c2ccccc2c2nnc(SCC(=O)c3ccccc3)nc21 14.3%, CC(C)(CNS(=O)(=O)c1ccc(F)cc1)CNS(=O)(=O)c1ccc(F)cc1 10.8%, COc1ccc(CN(Cc2cc3cc4c(cc3[nH]c2=O)OCO4)C(=O)NC2CCCCC2)cc1 6.8%, O=C(NCc1ccco1)C(c1ccco1)N(CCc1ccccc1)C(=O)Cn1nnc2ccccc21 (stereo not drawn) 12.6%, Cc1ccc(N2C(=O)C3C(C2=O)C(C(=O)c2ccc(Cl)cc2)N2CCCC32)cc1 (stereo not drawn) 12%, CCOC(=O)c1cccnc1SCC(=O)N(C)c1ccccc1 -1.1%, O=C(Nc1c(Cl)cc(Cl)cc1C(=O)NCC1CCCO1)c1ccco1 (stereo not drawn) 5.4%, COC(=O)c1nc(NC(=O)C(C)C)n[nH]1 5.3%, COc1ccc2c(=O)c3c(=O)n(Cc4ccco4)c(-c4ccc(C)cc4)nc3oc2c1 9.7%, Cc1ccc(OCCn2c(=O)cnc3ccccc32)cc1 3.3%, CC1CCN(S(=O)(=O)c2cccc(C(=O)Nc3ccccn3)c2)CC1 24.3%, CCN1C(=O)C(Cc2nc3ccccc3c(=O)n2C)c2ccccc21 (stereo not drawn) 10.6%

Source: PubChem BioAssay AID518 (Sanford-Burnham Center for Chemical Genomics, 2006)
